In ChEMBL document CHEMBL1961873, “Compounds: GSK PKIS; Assays: Nanosyn kinase panel” (2012) one finds inhibition data, which are given here for 3 molecules.

The target in assay [1] is T1, Serine/threonine-protein kinase D2 (Homo sapiens) (UniProt Q9BZL6).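 Note: mean value of PRKD2 inhibition, from the GSK PKIS screening panel.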
T1 sequence (whole entry): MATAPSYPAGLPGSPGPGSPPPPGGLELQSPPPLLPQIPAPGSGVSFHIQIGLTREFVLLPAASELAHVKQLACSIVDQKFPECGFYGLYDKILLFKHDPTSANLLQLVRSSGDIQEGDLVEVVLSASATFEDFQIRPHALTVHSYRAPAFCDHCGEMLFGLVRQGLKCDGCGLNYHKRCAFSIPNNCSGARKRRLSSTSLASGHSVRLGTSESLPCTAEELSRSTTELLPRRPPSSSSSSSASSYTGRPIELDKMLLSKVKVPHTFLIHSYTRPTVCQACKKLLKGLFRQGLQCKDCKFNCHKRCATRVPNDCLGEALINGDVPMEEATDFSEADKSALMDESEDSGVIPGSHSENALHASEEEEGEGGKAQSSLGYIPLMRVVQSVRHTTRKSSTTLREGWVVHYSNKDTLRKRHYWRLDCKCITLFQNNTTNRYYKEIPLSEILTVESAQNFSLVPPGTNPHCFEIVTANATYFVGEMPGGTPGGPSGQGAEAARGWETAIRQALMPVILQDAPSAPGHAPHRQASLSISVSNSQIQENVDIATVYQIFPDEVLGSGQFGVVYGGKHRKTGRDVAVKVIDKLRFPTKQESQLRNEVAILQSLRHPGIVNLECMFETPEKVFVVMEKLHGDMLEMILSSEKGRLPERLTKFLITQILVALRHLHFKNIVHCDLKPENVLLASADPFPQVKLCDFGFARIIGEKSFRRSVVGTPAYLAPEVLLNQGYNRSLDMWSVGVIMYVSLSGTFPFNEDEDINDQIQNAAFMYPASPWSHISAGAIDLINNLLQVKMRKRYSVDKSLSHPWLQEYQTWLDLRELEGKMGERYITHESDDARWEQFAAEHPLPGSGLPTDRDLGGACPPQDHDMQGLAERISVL
The note with it: at 1 µM.

The target in assay [2] is T2, Serine/threonine-protein kinase D3 (Homo sapiens) (UniProt O94806).
T2 sequence (whole entry): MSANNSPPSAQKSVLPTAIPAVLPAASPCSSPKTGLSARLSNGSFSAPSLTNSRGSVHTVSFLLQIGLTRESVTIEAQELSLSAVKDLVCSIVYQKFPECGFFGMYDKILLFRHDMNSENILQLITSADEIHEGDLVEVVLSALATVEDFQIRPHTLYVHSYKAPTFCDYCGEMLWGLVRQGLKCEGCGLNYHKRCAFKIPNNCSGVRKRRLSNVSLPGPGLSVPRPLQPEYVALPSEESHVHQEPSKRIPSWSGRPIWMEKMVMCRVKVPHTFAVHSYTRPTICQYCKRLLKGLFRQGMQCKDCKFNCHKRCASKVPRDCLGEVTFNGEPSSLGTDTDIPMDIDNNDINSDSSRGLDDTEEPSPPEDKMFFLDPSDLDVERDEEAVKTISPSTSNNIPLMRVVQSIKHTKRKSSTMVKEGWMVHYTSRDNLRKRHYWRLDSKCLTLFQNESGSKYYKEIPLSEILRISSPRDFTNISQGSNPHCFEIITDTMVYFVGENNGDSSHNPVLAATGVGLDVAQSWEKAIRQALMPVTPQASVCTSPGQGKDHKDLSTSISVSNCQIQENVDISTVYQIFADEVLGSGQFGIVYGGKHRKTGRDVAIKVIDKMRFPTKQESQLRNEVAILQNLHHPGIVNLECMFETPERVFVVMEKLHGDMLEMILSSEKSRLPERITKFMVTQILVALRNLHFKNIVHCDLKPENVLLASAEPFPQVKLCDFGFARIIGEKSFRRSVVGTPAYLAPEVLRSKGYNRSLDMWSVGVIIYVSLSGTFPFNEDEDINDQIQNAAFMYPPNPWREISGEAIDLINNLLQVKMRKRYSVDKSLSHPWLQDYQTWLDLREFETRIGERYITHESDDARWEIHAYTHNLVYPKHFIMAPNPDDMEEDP
As to conditions: at 0.1 µM.

The target in assay [3] is T2, Serine/threonine-protein kinase D3 (Homo sapiens). As to conditions: at 1 µM.
Assay [4] addresses T3, cGMP-dependent protein kinase 1 (Homo sapiens) (UniProt Q13976).
T3 sequence (whole entry): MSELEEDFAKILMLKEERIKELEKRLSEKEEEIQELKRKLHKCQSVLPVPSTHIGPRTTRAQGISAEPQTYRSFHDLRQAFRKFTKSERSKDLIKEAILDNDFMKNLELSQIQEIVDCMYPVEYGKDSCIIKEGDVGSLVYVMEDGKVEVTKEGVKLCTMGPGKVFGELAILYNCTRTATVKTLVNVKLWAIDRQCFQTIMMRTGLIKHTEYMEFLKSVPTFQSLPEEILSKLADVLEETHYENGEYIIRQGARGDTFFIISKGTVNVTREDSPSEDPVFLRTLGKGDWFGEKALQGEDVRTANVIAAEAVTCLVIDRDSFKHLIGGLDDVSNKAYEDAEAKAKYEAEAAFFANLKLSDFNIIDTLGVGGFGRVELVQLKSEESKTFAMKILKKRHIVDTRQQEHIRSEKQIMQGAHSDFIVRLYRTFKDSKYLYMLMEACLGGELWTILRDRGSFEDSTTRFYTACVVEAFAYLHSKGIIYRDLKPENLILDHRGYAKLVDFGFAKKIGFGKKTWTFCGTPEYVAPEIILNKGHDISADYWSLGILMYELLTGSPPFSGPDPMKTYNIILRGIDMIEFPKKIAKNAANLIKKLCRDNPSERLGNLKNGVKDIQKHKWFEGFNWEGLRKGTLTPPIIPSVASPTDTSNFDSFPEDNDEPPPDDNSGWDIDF
As to conditions: at 0.1 µM.

Assay [5] has as its target T3, cGMP-dependent protein kinase 1 (Homo sapiens). The note with it: at 1 µM.
Assay [6] concerns the target T4, cGMP-dependent protein kinase 2 (Homo sapiens) (UniProt Q13237).
T4 sequence (whole entry): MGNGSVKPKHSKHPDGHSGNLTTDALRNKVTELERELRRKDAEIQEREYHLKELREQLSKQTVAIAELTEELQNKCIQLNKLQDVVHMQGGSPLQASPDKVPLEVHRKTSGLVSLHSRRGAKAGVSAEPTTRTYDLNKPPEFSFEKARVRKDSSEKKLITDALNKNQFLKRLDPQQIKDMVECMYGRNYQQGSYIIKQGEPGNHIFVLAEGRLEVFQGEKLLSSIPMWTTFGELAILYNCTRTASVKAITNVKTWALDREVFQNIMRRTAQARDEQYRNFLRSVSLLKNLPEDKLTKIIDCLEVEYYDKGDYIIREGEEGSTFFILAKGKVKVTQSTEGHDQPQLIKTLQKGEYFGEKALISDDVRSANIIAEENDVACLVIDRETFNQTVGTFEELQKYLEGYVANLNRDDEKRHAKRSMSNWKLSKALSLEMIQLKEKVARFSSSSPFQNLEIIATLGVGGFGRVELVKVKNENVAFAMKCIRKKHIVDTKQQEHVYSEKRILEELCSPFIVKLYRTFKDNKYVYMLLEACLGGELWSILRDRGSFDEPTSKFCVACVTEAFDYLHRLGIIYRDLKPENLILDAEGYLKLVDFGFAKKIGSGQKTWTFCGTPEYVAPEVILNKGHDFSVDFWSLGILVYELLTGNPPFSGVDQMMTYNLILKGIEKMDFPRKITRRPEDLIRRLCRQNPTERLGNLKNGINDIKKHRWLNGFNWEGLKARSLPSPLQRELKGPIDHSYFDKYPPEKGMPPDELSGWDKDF
The note with it: at 0.1 µM.

The target of assay [7] is T4, cGMP-dependent protein kinase 2 (Homo sapiens). The note with it: at 1 µM.
The target in assay [8] is T5, cAMP-dependent protein kinase catalytic subunit PRKX (Homo sapiens) (UniProt P51817).
T5 sequence (whole entry): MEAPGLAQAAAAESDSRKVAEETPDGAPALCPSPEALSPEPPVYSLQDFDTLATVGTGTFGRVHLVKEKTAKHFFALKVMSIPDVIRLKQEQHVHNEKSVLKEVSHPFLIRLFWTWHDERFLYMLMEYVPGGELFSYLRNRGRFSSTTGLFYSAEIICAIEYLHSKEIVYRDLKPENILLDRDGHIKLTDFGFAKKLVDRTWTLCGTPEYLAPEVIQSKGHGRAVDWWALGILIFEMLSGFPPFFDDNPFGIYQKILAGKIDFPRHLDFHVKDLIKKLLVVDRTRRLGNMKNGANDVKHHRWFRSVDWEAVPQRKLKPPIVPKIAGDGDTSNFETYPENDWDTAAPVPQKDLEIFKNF
As to conditions: at 0.1 µM.

Assay [9] has as its target T5, cAMP-dependent protein kinase catalytic subunit PRKX (Homo sapiens). As to conditions: at 1 µM.
The target of assay [10] is Rho-associated protein kinase 1 (Homo sapiens) (UniProt Q13464). The note with it: at 0.1 µM.
Sequence of Rho-associated protein kinase 1 (Homo sapiens) (Q13464 2-1354 limits assumed): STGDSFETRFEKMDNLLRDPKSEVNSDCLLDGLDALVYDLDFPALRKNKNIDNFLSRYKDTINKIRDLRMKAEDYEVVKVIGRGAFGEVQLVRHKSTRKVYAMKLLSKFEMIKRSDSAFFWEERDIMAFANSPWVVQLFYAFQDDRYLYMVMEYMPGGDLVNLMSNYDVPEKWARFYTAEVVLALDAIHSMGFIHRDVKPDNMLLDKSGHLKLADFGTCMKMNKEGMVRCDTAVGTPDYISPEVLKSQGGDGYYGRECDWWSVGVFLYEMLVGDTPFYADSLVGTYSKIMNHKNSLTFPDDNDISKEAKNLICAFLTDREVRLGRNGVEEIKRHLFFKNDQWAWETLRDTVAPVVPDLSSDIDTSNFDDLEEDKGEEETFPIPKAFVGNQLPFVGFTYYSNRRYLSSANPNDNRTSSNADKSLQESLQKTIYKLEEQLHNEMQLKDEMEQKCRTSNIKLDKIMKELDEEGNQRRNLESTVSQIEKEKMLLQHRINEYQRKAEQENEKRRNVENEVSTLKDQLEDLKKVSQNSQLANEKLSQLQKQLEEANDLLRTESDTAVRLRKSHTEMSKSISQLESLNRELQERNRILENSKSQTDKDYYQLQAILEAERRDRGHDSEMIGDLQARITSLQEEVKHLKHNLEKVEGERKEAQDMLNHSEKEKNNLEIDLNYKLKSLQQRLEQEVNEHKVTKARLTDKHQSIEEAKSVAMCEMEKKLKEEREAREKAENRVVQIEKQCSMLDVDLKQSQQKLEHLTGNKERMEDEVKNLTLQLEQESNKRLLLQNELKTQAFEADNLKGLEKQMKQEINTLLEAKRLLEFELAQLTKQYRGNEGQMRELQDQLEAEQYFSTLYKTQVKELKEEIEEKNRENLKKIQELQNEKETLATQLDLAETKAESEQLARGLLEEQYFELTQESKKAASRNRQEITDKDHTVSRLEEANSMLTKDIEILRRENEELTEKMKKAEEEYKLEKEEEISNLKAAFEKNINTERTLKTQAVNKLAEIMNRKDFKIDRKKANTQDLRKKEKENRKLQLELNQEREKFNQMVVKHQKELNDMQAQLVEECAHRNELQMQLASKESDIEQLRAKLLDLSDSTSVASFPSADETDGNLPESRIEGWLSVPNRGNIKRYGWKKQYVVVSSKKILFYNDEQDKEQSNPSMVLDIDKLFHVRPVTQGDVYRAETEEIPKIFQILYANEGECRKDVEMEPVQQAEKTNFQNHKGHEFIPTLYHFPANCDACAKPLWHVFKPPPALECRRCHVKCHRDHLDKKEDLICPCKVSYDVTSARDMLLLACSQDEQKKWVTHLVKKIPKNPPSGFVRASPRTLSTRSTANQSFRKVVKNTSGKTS
Assay [11] has the same target. The note with it: at 1 µM.
Assay [12] addresses Rho-associated protein kinase 2 (Homo sapiens) (UniProt O75116). The note with it: at 0.1 µM.
The target is the same in assay [13]. As to conditions: at 1 µM.
The target of assay [14] is Ribosomal protein S6 kinase alpha-1 (Homo sapiens) (UniProt Q15418). As to conditions: at 0.1 µM.
Sequence of Ribosomal protein S6 kinase alpha-1 (Homo sapiens) (Q15418 whole entry): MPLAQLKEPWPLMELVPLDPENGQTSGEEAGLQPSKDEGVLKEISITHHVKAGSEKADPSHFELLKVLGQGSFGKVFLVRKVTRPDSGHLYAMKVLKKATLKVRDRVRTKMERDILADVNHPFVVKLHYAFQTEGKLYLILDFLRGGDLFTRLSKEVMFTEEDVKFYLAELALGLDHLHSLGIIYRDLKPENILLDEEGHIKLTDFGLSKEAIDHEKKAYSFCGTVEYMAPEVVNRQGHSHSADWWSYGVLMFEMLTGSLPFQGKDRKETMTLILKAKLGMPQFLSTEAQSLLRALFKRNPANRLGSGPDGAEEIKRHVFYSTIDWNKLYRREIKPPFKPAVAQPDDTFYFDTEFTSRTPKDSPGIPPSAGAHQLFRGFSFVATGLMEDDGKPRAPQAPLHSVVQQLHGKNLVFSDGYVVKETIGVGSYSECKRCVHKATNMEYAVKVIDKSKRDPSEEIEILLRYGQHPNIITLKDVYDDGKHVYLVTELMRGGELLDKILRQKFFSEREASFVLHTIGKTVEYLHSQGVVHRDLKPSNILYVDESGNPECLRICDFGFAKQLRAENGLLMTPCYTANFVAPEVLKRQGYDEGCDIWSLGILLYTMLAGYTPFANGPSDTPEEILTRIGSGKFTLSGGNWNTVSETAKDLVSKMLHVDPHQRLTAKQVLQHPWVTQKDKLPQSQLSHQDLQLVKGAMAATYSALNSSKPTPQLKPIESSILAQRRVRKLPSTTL
The target is the same in assay [15]. As to conditions: at 1 µM.
The target in assay [16] is Ribosomal protein S6 kinase alpha-3 (Homo sapiens) (UniProt P51812). The note with it: at 0.1 µM.
Sequence of Ribosomal protein S6 kinase alpha-3 (Homo sapiens) (P51812 whole entry): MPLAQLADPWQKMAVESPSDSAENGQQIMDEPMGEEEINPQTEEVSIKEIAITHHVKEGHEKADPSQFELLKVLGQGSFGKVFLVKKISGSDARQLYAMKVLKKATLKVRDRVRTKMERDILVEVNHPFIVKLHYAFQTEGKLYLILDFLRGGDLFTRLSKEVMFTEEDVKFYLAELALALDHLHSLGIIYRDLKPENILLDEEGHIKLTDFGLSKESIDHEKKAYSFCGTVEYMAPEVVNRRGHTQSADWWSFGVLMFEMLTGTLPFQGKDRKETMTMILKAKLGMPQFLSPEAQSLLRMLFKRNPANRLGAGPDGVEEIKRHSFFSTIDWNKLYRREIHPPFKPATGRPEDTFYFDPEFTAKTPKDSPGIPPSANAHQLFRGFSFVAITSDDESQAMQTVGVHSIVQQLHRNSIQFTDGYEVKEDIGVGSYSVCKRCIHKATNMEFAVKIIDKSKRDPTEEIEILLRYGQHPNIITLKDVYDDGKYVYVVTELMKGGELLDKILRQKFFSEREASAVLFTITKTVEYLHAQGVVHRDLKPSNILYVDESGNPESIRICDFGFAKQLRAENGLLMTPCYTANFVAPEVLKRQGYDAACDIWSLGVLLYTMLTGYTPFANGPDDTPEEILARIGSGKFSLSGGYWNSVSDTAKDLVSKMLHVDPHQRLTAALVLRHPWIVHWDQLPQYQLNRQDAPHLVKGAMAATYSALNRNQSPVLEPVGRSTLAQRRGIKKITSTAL
The target is the same in assay [17]. As to conditions: at 1 µM.
In assay [18] the target is Ribosomal protein S6 kinase alpha-2 (Homo sapiens) (UniProt Q15349). As to conditions: at 0.1 µM.
Sequence of Ribosomal protein S6 kinase alpha-2 (Homo sapiens) (Q15349 whole entry): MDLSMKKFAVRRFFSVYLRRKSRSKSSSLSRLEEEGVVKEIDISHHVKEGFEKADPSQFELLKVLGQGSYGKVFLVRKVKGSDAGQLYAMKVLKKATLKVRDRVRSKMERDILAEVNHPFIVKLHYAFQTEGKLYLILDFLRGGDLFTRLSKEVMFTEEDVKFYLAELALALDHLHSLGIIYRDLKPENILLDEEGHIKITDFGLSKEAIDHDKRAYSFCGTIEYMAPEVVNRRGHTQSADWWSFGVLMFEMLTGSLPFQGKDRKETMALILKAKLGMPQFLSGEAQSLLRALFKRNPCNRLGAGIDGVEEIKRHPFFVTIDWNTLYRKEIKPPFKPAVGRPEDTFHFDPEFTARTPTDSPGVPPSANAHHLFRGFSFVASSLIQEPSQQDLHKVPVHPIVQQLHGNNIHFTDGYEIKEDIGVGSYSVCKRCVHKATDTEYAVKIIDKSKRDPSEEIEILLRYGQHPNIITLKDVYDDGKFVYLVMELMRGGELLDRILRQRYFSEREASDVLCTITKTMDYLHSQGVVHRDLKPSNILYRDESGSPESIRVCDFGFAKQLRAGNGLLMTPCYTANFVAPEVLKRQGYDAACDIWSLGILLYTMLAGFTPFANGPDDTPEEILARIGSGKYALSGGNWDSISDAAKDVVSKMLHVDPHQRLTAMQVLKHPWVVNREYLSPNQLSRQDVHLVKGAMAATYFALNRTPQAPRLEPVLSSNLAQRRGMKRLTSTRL
The target is the same in assay [19]. The note with it: at 1 µM.
For assay [20], the target named is Ribosomal protein S6 kinase alpha-6 (Homo sapiens) (UniProt Q9UK32). The note with it: at 0.1 µM.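 Note: reported value is the mean inhibition of RSK4, from the GSK PKIS kinase inhibitor screen.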
Sequence of Ribosomal protein S6 kinase alpha-6 (Homo sapiens) (Q9UK32 whole entry): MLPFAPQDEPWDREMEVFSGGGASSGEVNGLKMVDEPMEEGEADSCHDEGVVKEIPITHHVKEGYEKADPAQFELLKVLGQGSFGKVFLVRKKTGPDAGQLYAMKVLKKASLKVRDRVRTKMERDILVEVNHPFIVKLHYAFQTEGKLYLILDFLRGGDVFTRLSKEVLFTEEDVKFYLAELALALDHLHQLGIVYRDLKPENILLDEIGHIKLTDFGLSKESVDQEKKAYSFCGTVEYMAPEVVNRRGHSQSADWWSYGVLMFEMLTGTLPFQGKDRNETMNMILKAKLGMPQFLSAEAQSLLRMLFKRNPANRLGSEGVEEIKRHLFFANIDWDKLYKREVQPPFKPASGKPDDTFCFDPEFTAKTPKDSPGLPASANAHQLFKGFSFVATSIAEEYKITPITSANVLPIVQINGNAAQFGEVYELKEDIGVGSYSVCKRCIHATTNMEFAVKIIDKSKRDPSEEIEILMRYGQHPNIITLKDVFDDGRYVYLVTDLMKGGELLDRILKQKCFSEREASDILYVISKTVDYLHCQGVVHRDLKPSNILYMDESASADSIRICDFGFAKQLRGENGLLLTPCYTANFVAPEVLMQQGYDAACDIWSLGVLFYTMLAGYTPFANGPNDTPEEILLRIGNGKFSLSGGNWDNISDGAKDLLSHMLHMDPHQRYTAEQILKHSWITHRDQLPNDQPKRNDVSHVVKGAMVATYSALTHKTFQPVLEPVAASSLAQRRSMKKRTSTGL

As to `O=C1NC(=O)C(c2ccc(Cl)cc2)=C1Nc1ccc(Cl)c(C(=O)O)c1`, the inhibition in [1] is -0.34%; in assay [2], -1.37%; in assay [3], -0.38%; in assay [4], -0.49%; in assay [5], -0.47%; in assay [6], -1.52%. Moreover, the inhibition is -0.68% in [7]; -1.61% in assay [8]; -1.33% in [9]; -0.15% in [10]; 1.07% in assay [11]; -1.68% in assay [12]. Besides, the inhibition in [13] was -2.33%; in [14] it was -0.77%; in assay [15] it was -0.61%; in assay [16] it was -1.11%; in assay [17], -1.86%; in assay [18] it was -1.33%. The inhibition in [19] is -1.11%; in [20] it was -1.33%.

Consider `COC(=O)Nc1nc2cc(Oc3cccc(NC(=O)Nc4cc(C(F)(F)F)ccc4F)c3)ccc2[nH]1`, for which the inhibition in [1] came to 1.8%; in [2], 0.2%; in [3], 2.71%; in assay [4], 2.33%; in assay [5], 2.11%; in assay [6], 1.2%. The inhibition in assay [7] was 6.47%; in assay [8] it was 0.81%; in assay [9], 2.2%; in [10] it was -0.55%; in assay [11], 0.94%; in assay [12], -1.5%. For the same molecule, the inhibition in assay [13] is -0.89%; in [14], 0.53%; in assay [15], 0.21%; in assay [16] it was 0.36%; in assay [17], 1.19%; in assay [18], -0.64%. In addition, the inhibition in assay [19] was 2%; in [20], -0.63%.

On to `CS(=O)(=O)CCN(CC#N)Cc1ccc(-c2ccc3ncnc(Nc4ccc(OCc5cccc(F)c5)c(Cl)c4)c3c2)o1`, for which the inhibition in assay [1] was -4.76%; in [2] it was -2.15%; in assay [3] it was -3.08%; in [4] it was 2.42%; in [5], 3.06%; in assay [6], 0.52%. In addition, the inhibition in [7] was 0.66%; in assay [8], 1.58%; in assay [9], 1.54%; in [10] it was 0.99%; in [11], 1.43%; in [12], 0.1%. In addition, the inhibition is 0.19% in [13]; -0.47% in assay [14]; -0.29% in assay [15]; -1.25% in assay [16]; -1.73% in assay [17]; 0.79% in assay [18]. Further, the results for the inhibition in assay [19] and in assay [20] were 0.34% and -0.25%, respectively.

One may read the inhibition as the change of the read-out against control, counted positive when it falls.
